Assay results published in PubChem BioAssay AID1159580 (chemical genetic matrix, 2015).
Where “and” joins values, the source holds several entries; their conditions need not be identical. Equal entries are not always repeated. Among all 5,500 compounds or so, about 2,000 (36%) were called active. Roughly 18% stayed inconclusive and do not appear here. Rule as the data show it: active = normalized growth mostly below about 0.91 (no sharp cut-off); inconclusive = no clear call, values can overlap the other calls; inactive = mostly above about 0.92. This is one part of the list.

Assay: chemical genetic growth profiling, strain panel (AID 1159580);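 also: tested at 20 µM; growth read once vehicle control cultures reached saturation at 30 °C; 1 = growth at the plate median or of vehicle wells; lower values mean less growth of the strain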
Conditions: S. cerevisiae deletion strains, growth OD

Measured: normalized growth

Cc1cccc(C)c1NC1=NCCCS1
inactive: locus YAL013W, strain DEP1, hits give low values 0.999 | locus YAL021C, strain ccr4, hits give low values 1.03 | locus YAL026C, strain drs2, hits give low values 0.986 | locus YAL030W, strain snc1, hits give low values 1 | locus YAL040C, strain CLN3, hits give low values 0.978 | locus YBL061C, strain skt5, hits give low values 1 | locus YBR009C, strain hhf1, hits give low values 1.02 | locus YBR021W, strain FUR4, hits give low values 0.99 | locus YBR023C, strain chs3, hits give low values 1.02 | locus YBR171W, strain sec66, hits give low values 1.02 | locus YBR229C, strain ROT2, hits give low values 1 | locus YBR231C, strain swc5, hits give low values 0.997 | locus YBR279W, strain paf1, hits give low values 1 | locus YCL011C, strain gbp2, hits give low values 1.02 | locus YCL016C, strain dcc1, hits give low values 1 | locus YCL029C, strain bik1, hits give low values 0.974 | locus YCL061C, strain MRC1 (second series), hits give low values 1.01 | locus YCL061C, strain MRC1, hits give low values 1 | locus YCL069W, strain vba3, hits give low values 1 | locus YCR088W, strain abp1, hits give low values 1 | locus YDL005C, strain med2, hits give low values 0.995 | locus YDL035C, strain GPR1, hits give low values 0.979 | locus YDL040C, strain nat1, hits give low values 1 | locus YDL074C, strain BRE1, hits give low values 1.03 | locus YDL101C, strain DUN1, hits give low values 1 | locus YDL134C, strain PPH21, hits give low values 0.982 | locus YDL185W, strain tfp1, hits give low values 0.947 | locus YDL192W, strain arf1, hits give low values 0.987 | locus YDR001C, strain nth1, hits give low values 1.01 | locus YDR069C, strain doa4, hits give low values 1.02 | locus YDR101C, strain arx1, hits give low values 0.995 | locus YDR137W, strain rgp1, hits give low values 1 | locus YDR150W, strain NUM1, hits give low values 0.996 and 1.01 | locus YDR159W, strain sac3, hits give low values 0.991 | locus YDR162C, strain NBP2, hits give low values 0.97 | locus YDR195W, strain ref2 0.977 | locus YDR297W, strain sur2, hits give low values 1.01 | locus YDR318W, strain mcm21, hits give low values 0.972 | locus YDR334W, strain swr1, hits give low values 1.01 | locus YDR335W, strain msn5, hits give low values 1.01 | locus YDR363W, strain ESC2, hits give low values 1.02 | locus YDR388W, hits give low values 0.994 | locus YDR392W, strain spt3, hits give low values 1.01 | locus YDR502C, strain sam2, hits give low values 0.991 | locus YEL003W, strain gim4, hits give low values 1.01 | locus YEL037C, strain rad23, hits give low values 1.01 | locus YEL061C, strain CIN8 (second series), hits give low values 1.01 | locus YEL061C, strain CIN8, hits give low values 1 | locus YER002W, strain NOP16, hits give low values 1.01 | locus YER015W, strain faa2, hits give low values 1.01 | locus YER016W, strain bim1, hits give low values 1.01 | locus YER110C, hits give low values 0.976 | locus YER111C, strain swi4, hits give low values 1.01 | locus YER155C, strain BEM2 (second series), hits give low values 1.01 | locus YER155C, strain BEM2, hits give low values 0.995 | locus YER167W, strain BCK2, hits give low values 0.99 | locus YFR010W, strain ubp6, hits give low values 1.02 | locus YGL078C, strain dbp3, hits give low values 0.983 | locus YGL086W, strain mad1, hits give low values 0.998 | locus YGL167C, strain pmr1, hits give low values 1.01 | locus YGL173C, strain kem1, hits give low values 1.01 | locus YGL227W, strain vid30, hits give low values 1 | locus YGL240W, strain doc1, hits give low values 0.992 | locus YGL248W, strain PDE1, hits give low values 1.01 | locus YGL253W, strain hxk2, hits give low values 1.01 | locus YGR135W, strain pre9, hits give low values 0.967 | locus YGR229C, strain SMI1, hits give low values 0.996 | locus YGR252W, strain gcn5, hits give low values 1 | locus YHR013C, strain ard1, hits give low values 1.01 | locus YHR027C, strain rpn1, hits give low values 0.992 | locus YHR030C, strain SLT2, hits give low values 0.995 and 1.02 | locus YHR079C, strain IRE1 (second series), hits give low values 0.981 | locus YHR079C, strain IRE1, hits give low values 1.04 | locus YHR094C, strain hxt1, hits give low values 0.989 | locus YHR129C, strain ARP1, hits give low values 0.988 | locus YHR142W, strain chs7, hits give low values 1.01 | locus YHR200W, strain rpn10, hits give low values 0.96 | locus YIL066C, strain RNR3, hits give low values 1 | locus YIL073C, strain SPO22, hits give low values 0.86 | locus YIL125W, strain kgd1, hits give low values 0.987 | locus YIR030C, strain dcg1, hits give low values 0.975 | locus YJL092W, strain hpr5, hits give low values 1 | locus YJL095W, strain BCK1 (second series), hits give low values 1 | locus YJL095W, strain BCK1, hits give low values 1.03 and 1.04 | locus YJL115W, strain asf1, hits give low values 1.01 | locus YJL129C, strain trk1, hits give low values 1 | locus YJL134W, strain LCB3, hits give low values 0.994 | locus YJL154C, strain vps35, hits give low values 1.01 | locus YJL164C, strain tpk1, hits give low values 1.01 | locus YJL166W, strain qcr8, hits give low values 1.01 | locus YJL168C, strain set2, hits give low values 0.99 | locus YJL187C, strain SWE1 (second series), hits give low values 1.03 | locus YJR043C, strain POL32, hits give low values 1.02 | locus YJR066W, strain TOR1, hits give low values 0.955
